Shown is part of a subset that was picked to be rich in hits.
FECH inh: inhibitors of human ferrochelatase. 20,000 tested, 3.3% active. purified FECH, Ni-mesoporphyrin absorbance 550 nm. calls only at 10 µM (by protocol). P22830;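 active = enzyme reaction rate more than 3 SD below the solvent-only control wells on the same plate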;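 also: lower slope than DMSO wells means FECH inhibition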
Target sequence (P22830 whole entry, looked up): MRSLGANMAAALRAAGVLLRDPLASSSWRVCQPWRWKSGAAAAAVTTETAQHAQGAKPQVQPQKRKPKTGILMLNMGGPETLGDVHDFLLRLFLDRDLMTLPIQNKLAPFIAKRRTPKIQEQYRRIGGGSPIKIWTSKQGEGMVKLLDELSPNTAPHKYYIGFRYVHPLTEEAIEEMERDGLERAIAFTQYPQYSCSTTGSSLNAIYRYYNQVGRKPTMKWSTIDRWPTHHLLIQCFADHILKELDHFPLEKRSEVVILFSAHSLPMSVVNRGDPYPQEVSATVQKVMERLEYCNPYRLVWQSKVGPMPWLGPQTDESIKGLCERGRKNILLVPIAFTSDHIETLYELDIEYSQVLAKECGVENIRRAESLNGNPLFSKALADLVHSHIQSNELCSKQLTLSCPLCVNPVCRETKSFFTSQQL
Numbers without * were called inactive; i = inactive; + = active, no number.

SMILES	FECH inh
Cc1ccc(CNC(=O)CN2CCN(Cc3ccc(C)cc3)S2(=O)=O)cc1	i
CCc1ccc(S(=O)(=O)Nc2cnc(N(CC(C)C)CC(C)C)c(C(=O)O)c2)cc1	i
COc1ccccc1NC(=O)CN1CCCN(Cc2cccc(F)c2)S1(=O)=O	i
Cc1cccc(NC(=O)Nc2c(C)nc3nc(C)[nH]n3c2=O)c1	i
CCc1c(C(=O)N(C)CCn2ccnc2C)[nH]c2ccccc12	i
COc1ccccc1N1CCN(S(=O)(=O)c2cc(N3C(=O)CCS3(=O)=O)ccc2C)CC1	i
Cc1cccc(N(Cc2nc3nc(C)cc(C)n3n2)C(=O)COc2ccccc2)c1	+
COc1ccc(NS(=O)(=O)c2ccc(N)c(S(N)(=O)=O)c2)cc1	+
Cc1ccccc1NCc1cc(=O)n2[nH]c(NCc3ccc(F)cc3)nc2n1	+
O=C(CCN1CCC(OCc2cccnc2)CC1)NC1CCCCCC1	+
CCCCN(Cc1nc2nc(C)cc(C)n2n1)C(=O)c1ccccc1Cl	i
COc1ccccc1CNC(=O)c1[nH]cnc1C(=O)NCC1CCCCC1	+
CC(=O)Nc1nc2n(n1)C(c1c(F)cccc1Cl)C=C(c1ccc(C)cc1)N2 (stereo not drawn)	i
Cc1ccc2cc(-c3noc(CCC(=O)Nc4cccc(Cl)c4)n3)c(=O)[nH]c2c1	i
NC(=O)c1cncc(N2CCc3onc(-c4cccc(F)c4)c3C2)n1	i
CN1CCC2(CC1)CN(C(=O)c1cccc(-c3ncn[nH]3)c1)CCN2C	i
Cc1ccc(Cl)cc1NC(=O)CN1CCCN(Cc2ccccc2)S1(=O)=O	i
COc1ccc(-c2csc(C)n2)cc1S(=O)(=O)Nc1ccc(S(N)(=O)=O)cc1	i
O=C(Nc1ccccc1)N1CCC(n2cnc3cccnc32)CC1	+
CNC(=O)c1[nH]cnc1C(=O)NC1CCCCC1	+
Cc1cc(Nc2ccc(OC(=O)c3ccc(Cl)cc3)cc2)n2nc(-c3cccnc3)nc2n1	i
NS(=O)(=O)c1ccc(NC(=O)CSc2nc3c(c(=O)[nH]2)CCCC3)cc1	+
CCc1c(C)nn(CCNC(=O)c2cnn3ccn(C)c23)c1C	i
O=C(CCn1cnc2onc(-c3cc(F)cc(F)c3)c2c1=O)NCc1cccc(Br)c1	i
Cn1c(=O)c(C(=O)N2CCc3ccccc3C2)nc2ccccc21	i
SMILES	FECH inh
Cc1ccc(N2C(=O)CCS2(=O)=O)cc1S(=O)(=O)Nc1ccc(Cl)cc1	i
Cn1cc(CN(Cc2ccc(CO)o2)C2CC2)cn1	+
Cc1cccc(-c2noc(CN(C)C(=O)CN3CCCN(C)CC3)n2)c1	i
Cc1ccc(CNC(=O)CN2CCN(Cc3ccc(F)cc3Cl)S2(=O)=O)cc1	i
CC(C)Cc1ccc(S(=O)(=O)NCc2nc3cccnc3n2C2CCCCC2)cc1	i
Cc1ccc(OCC(=O)Nc2cc(C)nn2-c2ncnc3c2cnn3-c2ccc(Cl)cc2)cc1	i
Cc1ccc(S(=O)(=O)NCc2nc3cccnc3n2C2CCCCC2)cc1	i
CCc1c(C)nc2ncnn2c1Sc1ccccc1NC(=O)COc1ccc(C)cc1	i
CCn1nc(C)c(NC(=O)CN(C)Cc2csc(-c3ccccc3)n2)c1C	i
CCOc1ccc(N(Cc2nc3nc(C)cc(C)n3n2)C(=O)C(C)(C)C)cc1	i
CCc1c(C)nc2ncnn2c1Sc1ccccc1NC(=O)c1cccc(F)c1	i
Cc1ncc2c(=O)n(Cc3ccc(F)cc3)c(=O)n(C)c2n1	i
Cc1noc(C)c1S(=O)(=O)NCc1nc2cccnc2n1C1CC1	i
O=C(O)C1(Cc2ccccc2)CCCN(c2nnnn2-c2ccccc2)C1 (stereo not drawn)	i
Cc1cc(C)cc(-n2c(CN3CCN(S(=O)(=O)c4ccc(C)cc4C)CC3)nc3cccnc32)c1	i
O=C(Nc1ccc2ncsc2c1)c1cccc(CN2CCCC(O)C2)c1 (stereo not drawn)	+
COc1ccccc1CNC(=O)c1nc[nH]c1C(=O)N1CCC(O)(c2ccc(Cl)cc2)CC1	+
CCc1ccccc1NCc1cc(=O)n2[nH]c(NCc3ccc(OC)cc3)nc2n1	i
COC(=O)c1ccc(-c2c(Nc3ccccc3)oc3c2c(=O)n(C)c(=O)n3C)cc1	i
COc1ccc(C(=O)Nc2ccc(Nc3nc(C)cc(N(C)C)n3)cc2)cc1OC	i
Cc1csc(NC(=O)C2CCN(c3ncnc4c3nc3n4CCCCC3)CC2)n1	i
CCn1c(C2CCN(C(=O)CN3CCOc4ccccc4C3)CC2)n[nH]c1=O	i
CN1CCc2c(sc(NC(=O)c3ccco3)c2-c2nc3ccccc3s2)C1	i
COc1ccc(NC(=O)C2CCN(c3ccc(-c4ccc(C)cc4)nn3)CC2)c(OC)c1	i
COc1ccccc1-n1cc(C(=O)NCCc2cnc[nH]2)cn1	i
SMILES	FECH inh
COc1cccc(-c2cc(N3CCN(S(=O)(=O)c4cc(Cl)ccc4OC)CC3)ncn2)c1	i
Cc1ccc(C(=O)Nc2nc3n(n2)C(c2ccc(Cl)cc2)C=C(c2ccccc2)N3)cc1 (stereo not drawn)	i
Cc1cc(C(=O)N2C[C@@H](N)C[C@H]2C(=O)NC(C)C)c(-c2ccccc2)o1	i
O=S(=O)(Nc1nc2n(n1)C(c1c(F)cccc1Cl)C=C(c1ccccc1)N2)c1ccccc1 (stereo not drawn)	+
CCCc1c(C)nc2ncnn2c1Sc1ccc(NC(=O)c2ccc(C)cc2)cc1	i
Cc1ccc(-c2nc(CSc3nc4c(c(=O)[nH]3)CCCC4)c(C)o2)cc1	i
COc1ccc(CNC(=O)CSc2cc(N3CCCCC3)ncn2)cc1	i
CCOc1ccc(CNC(=O)CN2C(=O)CN(C)C(=O)c3ccccc32)cc1OC	i
O=c1c2c(nc3nc(CNc4ccccc4)[nH]n13)CCC2	+
Cc1oc(-c2ccc(Cl)cc2)nc1CSc1nc2c(c(=O)[nH]1)CCCC2	i
COc1cccc(S(=O)(=O)NCc2nc3cccnc3n2C2CCCC2)c1	i
Cc1cccc(N(Cc2nc3nc(C)cc(C)n3n2)C(=O)c2ccc(C(C)(C)C)cc2)c1	+
CC(=O)Nc1ccc(S(=O)(=O)N2CCN(c3nc(C)cc(N4CCCC4)n3)CC2)cc1	i
CC(CNS(=O)(=O)c1cc(C(=O)N2CCCC2)cs1)c1ccccc1 (stereo not drawn)	i
O=C1CN(Cc2ccccc2Cl)S(=O)(=O)c2ccccc2N1Cc1ccc(Cl)cc1	i
CCCOCCN1CCN(c2ncnc3[nH]ccc23)CC1	i
O=C(NCC1CCCCC1)c1nc[nH]c1C(=O)NCc1ccccc1	+
CCN(CCCNC(=O)C1CCCN1c1nnc(N2CCCC2=O)s1)Cc1ccccc1 (stereo not drawn)	i
COCCn1c(CNC(=O)c2ccc(OC)cc2OC)nc2cccnc21	i
Cc1ccc(S(=O)(=O)NCc2nc3cccnc3n2C2CCCC2)cc1	+
CCOc1ccc(CC(=O)Nc2cc(C)nn2-c2ncnc3c2cnn3-c2ccc(Cl)cc2)cc1	+
O=C(Nc1ccc2nc(CCc3ccccc3)[nH]c2c1)C1CCN(S(=O)(=O)N2CCOCC2)CC1	i
COc1ccccc1CNc1nc2nc(CNc3ccccc3)cc(=O)n2[nH]1	i
CCN1C(SCC(=O)Nc2cc(C)cc(C)c2)=NS(=O)(=O)c2ccccc21	+
c1ccc(CCc2n[nH]c(CSc3ccccc3)n2)cc1	i
COCCCNc1nc(Nc2cccc(F)c2)c2cnn(-c3ccccc3)c2n1	i
c1ccc(-n2ncc3c(Nc4ccc5c(c4)OCO5)nc(N4CCCC4)nc32)cc1	i
COc1cccc(-c2cc(N3CCN(S(=O)(=O)c4ccc(Br)cc4)CC3)ncn2)c1	i
c1ccc(Cc2n[nH]c(Cn3nc4ccccc4n3)n2)cc1	i
